Reference: PubChem BioAssay (Tox21)
Inconclusive results are not listed. Activity calls are given as the source filed them. Unless noted, calls follow the shape of the dose curve; as a rule, active = well fitted curve in the direction sought with a large enough effect in the repeat runs; inconclusive = weak or mixed curves; inactive = no such curve, though single readings can be large; an effect the other way counts as inactive or inconclusive.

Assays:
[1] = qHTS assay to identify small molecule agonists of the sonic hedgehog signaling (Shh) pathway - cell viability counter screen (AID 1259366); also: nearly all actives have a fitted effect of over 50% in size
In short: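 Cytotoxicity counter screen: CellTiter-Fluor reagent added after 23 h compound exposure, then 1 h at 37C and fluorescence read. Cells were 3T3 Gli1-Luc, seeded 2,000 per well and dosed 4 h post-plating.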

[2] = qHTS assay to identify small molecule antagonists of the sonic hedgehog signaling (Shh) pathway - cell viability counter screen (AID 1259367); also: nearly all actives have a fitted effect of over 55% in size
In short: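 After a 4 hr settling period, 3T3 Gli1-Luc cells were treated with DMSO-dissolved chemicals and conditioned medium, kept 24 hr at 37C in 5% CO2, and assayed for viability by CellTiter-Fluor fluorescence following 1 hr reagent incubation.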

[3] = qHTS assay to identify small molecule agonists of the sonic hedgehog signaling (Shh) pathway (AID 1259368; calls by dose curve;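 also: NIH/3T3-derived 3T3Gli1-Luc cells carrying a stable Gli1-driven firefly luciferase reporter; series mostly up to about 92 µM; nearly all actives have a fitted effect of over 15% in size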)
In short: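 NIH/3T3-derived 3T3Gli1-Luc cells with stably integrated Gli1-driven firefly luciferase, 2,000 cells/well, compounds added after 4 hr. Incubated 24 hr at 37C, 5% CO2; luminescence read after 30 min with luciferase reagent at room temperature.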

[4] = qHTS assay to identify small molecule antagonists of the sonic hedgehog signaling (Shh) pathway (AID 1259369; calls by dose curve; also: nearly all actives have a fitted effect of over 45% in size)
In short: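 NIH/3T3-derived Gli1-Luc reporter cells plated 4 h, dosed with compound, then stimulated with conditioned medium for 24 h at 37 C. Firefly luciferase luminescence read after 30 min with detection reagent at room temperature.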

[5] = qHTS assay to identify small molecule agonists of the androgen receptor (AR) signaling pathway in the presence of an antagonist - cell viability counter screen (AID 1259379);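 also: MDA-kb2 human breast cancer cells carrying an MMTV luciferase reporter; series mostly up to about 92 µM; nearly all actives have a fitted effect of over 25% in size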
In short: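 MDA-kb2 cells (MMTV-luciferase, AR/GR), 3,000/well, 5 h attachment, then 3.0 µM nilutamide (final) and compounds at 15 concentrations. Viability by CellTiter-Fluor fluorescence after 16 h at 37 °C, 0% CO2, in the reporter wells.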

[6] = qHTS assay to identify small molecule agonists of the estrogen receptor beta (ER-beta) signaling pathway - cell viability counter screen (AID 1259380); also: nearly all actives have a fitted effect of over 30% in size
In short: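 ER-beta-UAS-bla HEK293T cells in medium with 2% charcoal-stripped FBS, pre-incubated 6 hr, then treated 16 hr at 37C. Cytotoxicity read in the same wells by CellTiter-Glo luminescence after 30 min at room temperature.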

[7] = qHTS assay to identify small molecule antagonists of the estrogen receptor beta (ER-beta) signaling pathway - cell viability counter screen (AID 1259382); also: series mostly up to about 92 µM; nearly all actives have a fitted effect of over 55% in size
In short: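 ER-beta-UAS-bla HEK293T cells in 2% charcoal-stripped FBS medium, treated with compound plus 1 nM 17-beta-estradiol for 16 h at 37C. Viability read by CellTiter-Glo luminescence after 30 min at room temperature in the same wells.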

[8] = target: Estrogen receptor (Homo sapiens) (UniProt P03372); assay: qHTS assay to identify small molecule agonists of the estrogen receptor alpha (ER-alpha) signaling pathway in the presence of an antagonist (AID 1259383; calls by dose curve; also: top concentration of the series differs between compounds; nearly all actives have a fitted effect of over 15% in size)
In short: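 VM7Luc4E2 cells express endogenous full-length ER-alpha with an ERE-luciferase reporter and were hormone-deprived for 5 days. Compounds at 15 concentrations were added with 10.0nM ICI-182,780 for 22hr at 37C. Luminescence was read with ONE-Glo.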

[9] = qHTS assay to identify small molecule agonists or antagonists of the thyroid stimulating hormone receptor (TSHR) signaling pathway - wild type cell line counter screen (AID 1259384; calls by dose curve)
In short: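 Wild-type HEK293 cells were plated 18 h at 37 C/5% CO2, pin-dosed with compound plus Ro20-1724 medium, held 30 min at room temperature, then given cAMP-d2 and anti-cAMP-cryptate; fluorescence was read after 1 h. Fifteen concentrations, triplicate.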

[10] = target: Thyrotropin receptor (Homo sapiens) (UniProt P16473); assay: qHTS assay to identify small molecule antagonists of the thyroid stimulating hormone receptor (TSHR) signaling pathway (AID 1259385; calls by dose curve; also: nearly all actives have a fitted effect of over 20% in size)
In short: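 TSHR-HEK293 cells were plated and held 18 h at 37C/5% CO2, then given compound plus Ro20-1724 and stimulated with TSH at 1.5 ng/mL final. After 30 min at room temperature, cAMP was detected with cAMP-d2/anti-cAMP-cryptate (1 h) by fluorescence.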

[11] = qHTS assay to identify small molecule agonists of the estrogen receptor alpha (ER-alpha) signaling pathway in the presence of an antagonist - cell viability counter screen (AID 1259386);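 also: series mostly up to about 92 µM; cells exposed to compounds for 22 h at 37 °C before the viability read; nearly all actives have a fitted effect of over 30% in size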
In short: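 Cell viability in VM7Luc4E2 cells (endogenous full-length ER-alpha) measured by CellTiter-Fluor fluorescence in the same wells as the luciferase screen. Cells pre-cultured 5 days in charcoal-stripped serum, then treated 22 h with compounds at 15 concentrations plus 10.0nM ICI-182,780.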

[12] = target: Progesterone receptor (Homo sapiens) (UniProt P06401); assay: qHTS assay to identify small molecule agonists of the progesterone receptor (PR) signaling pathway (AID 1346784; calls by dose curve; also: nearly all actives have a fitted effect of over 30% in size)
In short: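 Agonist qHTS: compounds pinned onto 3,000 PR-UAS-bla HEK 293T cells per well in charcoal-stripped serum medium, 16hr at 37C, then beta-lactamase activity measured by LiveBLAzer FRET fluorescence after 2 hours at room temperature.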

[13] = target: Progesterone receptor (Homo sapiens) (UniProt P06401); assay: qHTS assay to identify small molecule antagonists of the progesterone receptor (PR) signaling pathway (AID 1346795; active = well fitted inhibition curve with a large enough effect in the signal ratio in the repeat runs, not every such curve was filed as active; the % refers to the signal ratio)
In short: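 Antagonist mode with agonist R5020 at 1 nM final and 16 hr incubation at 37C. Reporter was beta-lactamase driven by UAS in HEK293T (PR-UAS-bla), 2% charcoal-stripped serum; signal from LiveBLAzer FRET substrate, 2 hr at room temperature.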

[14] = qHTS assay to identify small molecule antagonists of the progesterone receptor (PR) signaling pathway - cell viability counter screen (AID 1346798); also: series mostly up to about 92 µM; nearly all actives have a fitted effect of over 50% in size
In short: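 Cytotoxicity read as CellTiter-Glo luminescence (30 min, room temperature) in the same wells as the beta-lactamase readout. HEK293T PR-UAS-bla cells in charcoal-stripped 2% FBS received compound and R5020, then 16 h at 37C, 5% CO2.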

[15] = qHTS assay to identify small molecule antagonists of the TGF-beta/Smad signaling pathway - cell viability counter screen (AID 1346824); also: nearly all actives have a fitted effect of over 50% in size
In short: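 SBE-bla HEK 293T cells were plated overnight at 37 C, then given compounds in DMSO plus TGF-beta1 (added as 0.25 ng/mL solution) for 5 hr. After the bla read, CellTiter-Glo was added to the same wells and luminescence read after 30 min at room temperature.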

[16] = target: Estrogen receptor beta (Homo sapiens) (UniProt Q92731); assay: qHTS assay to identify small molecule agonists of the estrogen receptor beta (ER-beta) signaling pathway (AID 1259377; active = well fitted activation curve with a large enough effect in the signal ratio in the repeat runs, not every such curve was filed as active; the % refers to the signal ratio)
In short: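 Ratiometric beta-lactamase FRET read-out came after 2 h substrate loading at room temperature. It followed 16 h compound treatment at 37C of GripTite HEK293T cells carrying a UAS-bla reporter, plated in 2% charcoal-stripped FBS medium.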

[17] = target: Estrogen receptor beta (Homo sapiens) (UniProt Q92731); assay: qHTS assay to identify small molecule antagonists of the estrogen receptor beta (ER-beta) signaling pathway (AID 1259378; active = well fitted inhibition curve with a large enough effect in the signal ratio in the repeat runs, not every such curve was filed as active; the % refers to the signal ratio)
In short: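 ER-beta-UAS-bla HEK293T (GripTite) cells in 2% charcoal-stripped FBS medium were preincubated 6 hr at 37C, dosed with compound, then stimulated with 1 nM E2 (final) for 16 hr; beta-lactamase reporter read by B/G FRET fluorescence after 2 hr substrate loading.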

[18] = qHTS assay to identify small molecule agonists of the progesterone receptor (PR) signaling pathway - cell viability counter screen (AID 1346799; calls by dose curve; also: nearly all actives have a fitted effect of over 45% in size)
In short: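 Cytotoxicity measured by CellTiter-Glo luminescence (30 min, RT) in the same wells as the PR beta-lactamase agonist read. Those HEK293T cells had 16 h compound treatment at 37 C in 2% charcoal-stripped FBS medium.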

[19] = target: Androgen receptor (Homo sapiens) (UniProt P10275); assay: qHTS assay to identify small molecule agonists of the androgen receptor (AR) signaling pathway in the presence of an antagonist (AID 1259381; calls by dose curve; also: nearly all actives have a fitted effect of over 15% in size)
In short: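 MDA-kb2 cells carrying MMTV-luciferase (AR/GR responsive), 3,000 cells/well, co-treated with 3.0 uM nilutamide final. Compounds at 15 concentrations, 16 hr at 37C without CO2. Luciferase luminescence read after 30 min with ONE-Glo.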
% is scaled to controls: 0 for no effect and ±100 for the full control effect.

Sequence of Estrogen receptor beta (Homo sapiens) (Q92731 whole entry, looked up): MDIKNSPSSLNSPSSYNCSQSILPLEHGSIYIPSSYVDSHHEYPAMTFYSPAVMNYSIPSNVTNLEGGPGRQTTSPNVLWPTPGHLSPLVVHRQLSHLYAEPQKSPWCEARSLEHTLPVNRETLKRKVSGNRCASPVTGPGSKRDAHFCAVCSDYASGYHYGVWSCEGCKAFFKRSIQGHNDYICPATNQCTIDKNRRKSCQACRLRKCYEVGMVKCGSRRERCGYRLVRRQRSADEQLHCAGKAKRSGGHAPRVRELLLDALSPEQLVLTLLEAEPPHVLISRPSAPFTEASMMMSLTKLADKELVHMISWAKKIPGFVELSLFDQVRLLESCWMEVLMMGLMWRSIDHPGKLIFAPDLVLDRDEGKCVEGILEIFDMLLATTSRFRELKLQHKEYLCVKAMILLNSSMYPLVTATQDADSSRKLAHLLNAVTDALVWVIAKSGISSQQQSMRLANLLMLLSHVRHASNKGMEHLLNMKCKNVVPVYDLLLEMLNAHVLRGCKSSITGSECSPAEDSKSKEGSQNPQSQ
Sequence of Estrogen receptor (Homo sapiens) (P03372 whole entry, looked up): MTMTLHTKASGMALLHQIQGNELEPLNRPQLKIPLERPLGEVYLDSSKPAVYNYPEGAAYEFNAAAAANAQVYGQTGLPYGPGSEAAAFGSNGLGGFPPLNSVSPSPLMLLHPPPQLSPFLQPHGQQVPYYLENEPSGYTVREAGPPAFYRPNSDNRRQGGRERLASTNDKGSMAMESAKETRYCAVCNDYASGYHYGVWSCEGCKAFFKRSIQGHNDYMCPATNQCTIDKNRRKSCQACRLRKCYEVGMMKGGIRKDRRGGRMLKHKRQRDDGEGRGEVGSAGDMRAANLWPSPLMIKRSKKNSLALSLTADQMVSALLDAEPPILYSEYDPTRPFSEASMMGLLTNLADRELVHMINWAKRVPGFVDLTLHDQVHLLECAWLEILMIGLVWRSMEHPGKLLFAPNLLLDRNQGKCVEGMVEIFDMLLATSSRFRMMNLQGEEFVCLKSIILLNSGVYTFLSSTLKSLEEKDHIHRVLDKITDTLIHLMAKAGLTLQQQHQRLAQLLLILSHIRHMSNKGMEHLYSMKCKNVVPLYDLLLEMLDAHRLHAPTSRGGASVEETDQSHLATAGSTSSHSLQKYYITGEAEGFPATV
Sequence of Progesterone receptor (Homo sapiens) (P06401 whole entry, looked up): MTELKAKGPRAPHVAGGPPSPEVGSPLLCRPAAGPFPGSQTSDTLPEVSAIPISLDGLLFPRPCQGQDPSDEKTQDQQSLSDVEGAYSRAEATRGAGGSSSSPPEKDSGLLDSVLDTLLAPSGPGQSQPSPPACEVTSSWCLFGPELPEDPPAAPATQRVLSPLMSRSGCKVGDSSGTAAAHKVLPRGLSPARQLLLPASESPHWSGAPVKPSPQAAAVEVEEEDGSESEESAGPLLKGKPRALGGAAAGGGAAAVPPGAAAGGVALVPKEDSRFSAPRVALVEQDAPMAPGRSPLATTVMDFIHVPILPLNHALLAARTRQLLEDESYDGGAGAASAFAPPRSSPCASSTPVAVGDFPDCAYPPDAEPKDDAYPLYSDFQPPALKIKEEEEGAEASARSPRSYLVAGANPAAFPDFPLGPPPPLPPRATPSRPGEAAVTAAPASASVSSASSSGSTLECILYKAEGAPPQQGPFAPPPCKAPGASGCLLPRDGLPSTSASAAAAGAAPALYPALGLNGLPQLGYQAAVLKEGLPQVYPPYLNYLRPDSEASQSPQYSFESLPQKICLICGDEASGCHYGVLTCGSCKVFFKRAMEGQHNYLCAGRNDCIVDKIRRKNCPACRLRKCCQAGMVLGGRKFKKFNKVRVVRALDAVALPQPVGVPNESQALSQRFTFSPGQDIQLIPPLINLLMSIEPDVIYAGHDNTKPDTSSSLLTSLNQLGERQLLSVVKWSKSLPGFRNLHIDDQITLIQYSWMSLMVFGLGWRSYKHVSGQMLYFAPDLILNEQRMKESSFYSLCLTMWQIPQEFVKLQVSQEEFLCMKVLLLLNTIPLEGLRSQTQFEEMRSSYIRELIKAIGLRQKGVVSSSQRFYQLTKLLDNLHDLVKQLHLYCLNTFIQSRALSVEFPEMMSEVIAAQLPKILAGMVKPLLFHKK
Sequence of Thyrotropin receptor (Homo sapiens) (P16473 whole entry, looked up): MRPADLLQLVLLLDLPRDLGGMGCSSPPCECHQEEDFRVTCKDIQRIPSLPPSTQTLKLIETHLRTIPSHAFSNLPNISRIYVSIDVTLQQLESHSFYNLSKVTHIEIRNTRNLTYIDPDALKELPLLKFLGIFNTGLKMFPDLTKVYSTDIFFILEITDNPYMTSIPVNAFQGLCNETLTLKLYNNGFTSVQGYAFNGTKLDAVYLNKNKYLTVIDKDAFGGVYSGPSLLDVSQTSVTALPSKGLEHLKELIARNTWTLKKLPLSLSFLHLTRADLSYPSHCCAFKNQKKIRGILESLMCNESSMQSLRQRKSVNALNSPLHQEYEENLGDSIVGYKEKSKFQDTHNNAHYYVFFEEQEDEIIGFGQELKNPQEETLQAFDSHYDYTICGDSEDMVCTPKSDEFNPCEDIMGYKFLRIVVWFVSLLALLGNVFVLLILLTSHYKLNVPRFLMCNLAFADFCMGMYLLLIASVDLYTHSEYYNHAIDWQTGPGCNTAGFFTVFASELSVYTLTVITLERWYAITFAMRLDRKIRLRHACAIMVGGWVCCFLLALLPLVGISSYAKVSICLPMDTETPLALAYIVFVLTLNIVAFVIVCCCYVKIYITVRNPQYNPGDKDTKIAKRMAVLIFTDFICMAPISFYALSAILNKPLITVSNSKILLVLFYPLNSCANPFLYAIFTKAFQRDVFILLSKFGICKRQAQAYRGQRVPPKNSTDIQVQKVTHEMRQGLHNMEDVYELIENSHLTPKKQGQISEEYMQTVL
Sequence of Androgen receptor (Homo sapiens) (P10275 whole entry, looked up): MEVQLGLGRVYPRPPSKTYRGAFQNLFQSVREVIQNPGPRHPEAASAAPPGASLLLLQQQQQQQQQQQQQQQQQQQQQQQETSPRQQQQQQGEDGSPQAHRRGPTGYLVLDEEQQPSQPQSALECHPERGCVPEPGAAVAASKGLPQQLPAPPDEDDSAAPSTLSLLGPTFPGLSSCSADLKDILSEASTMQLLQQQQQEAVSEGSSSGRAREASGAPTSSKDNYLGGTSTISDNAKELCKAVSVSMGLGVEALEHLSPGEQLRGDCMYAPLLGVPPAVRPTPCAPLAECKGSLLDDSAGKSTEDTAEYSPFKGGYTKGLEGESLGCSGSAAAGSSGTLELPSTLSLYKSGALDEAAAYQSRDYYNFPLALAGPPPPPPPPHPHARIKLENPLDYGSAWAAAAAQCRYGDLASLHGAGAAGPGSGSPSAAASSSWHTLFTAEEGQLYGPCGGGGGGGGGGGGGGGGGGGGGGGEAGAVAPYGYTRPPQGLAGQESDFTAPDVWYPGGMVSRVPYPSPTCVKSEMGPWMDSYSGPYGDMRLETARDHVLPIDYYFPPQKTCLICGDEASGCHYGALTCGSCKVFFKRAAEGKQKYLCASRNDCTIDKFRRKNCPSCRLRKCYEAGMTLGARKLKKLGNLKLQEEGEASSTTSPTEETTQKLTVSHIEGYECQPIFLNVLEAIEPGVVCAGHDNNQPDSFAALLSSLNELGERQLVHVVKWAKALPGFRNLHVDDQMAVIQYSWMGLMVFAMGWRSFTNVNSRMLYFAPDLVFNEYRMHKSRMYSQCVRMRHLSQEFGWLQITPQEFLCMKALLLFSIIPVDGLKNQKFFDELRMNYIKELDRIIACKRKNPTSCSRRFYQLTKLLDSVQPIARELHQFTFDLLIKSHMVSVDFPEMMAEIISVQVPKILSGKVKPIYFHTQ

OC1OCCOC1O (stereo unspecified)
inactive: outcome [1] | outcome [2] | outcome [3] | Potency [4] | outcome [5] | outcome [6] | outcome [7] | Potency [8] | outcome [9] | outcome [10] | outcome [11] | Potency [12] | Potency [13] | outcome [14] | outcome [15]

CCOCCOCC
inactive: outcome [1] | outcome [2] | outcome [3] | Potency [4] | Potency [16] | Potency [17] | outcome [5] | outcome [6] | Potency [8] | outcome [9] | outcome [10] | Potency [12] | Potency [13] | outcome [14] | outcome [15]

CCC(=O)CC
inactive: outcome [1] | outcome [2] | outcome [3] | Potency [4] | outcome [5] | outcome [6] | outcome [7] | Potency [12] | Potency [13] | outcome [14] | outcome [18] | outcome [15]

COc1cc(/C=C/C(N)=O)cc(OC)c1OC
inactive: outcome [1] | outcome [2] | outcome [3] | Potency [16] | Potency [17] | outcome [5] | outcome [6] | outcome [19] | outcome [7] | Potency [8] | outcome [9] | outcome [10] | outcome [11] | Potency [12] | Potency [13] | outcome [14] | outcome [15]

CCn1cc(C(=O)O)c(=O)c2cnc(N3CCCC3)nc21
inactive: viability change, negative = cytotoxic [2] -1.09% [at 8.39 µM] | activity change [3] 1.04% [at 8.39 µM] | activation [16] 4.52% [at 8.39 µM] | activity, negative = inhibition [17] 15.3% [at 8.39 µM] | activity change, negative = cytotoxicity [5] 0.387% [at 8.39 µM] | activity change, negative = cytotoxicity [6] 2.48% [at 8.39 µM] | activity change, negative = cytotoxicity [7] 13.9% [at 8.39 µM] | activity change, negative = inhibition [10] -0.0847% [at 8.39 µM] | activity change, negative = cytotoxicity [11] -1.71% [at 8.39 µM] | activation [12] 0.947% [at 8.39 µM] | activity change, negative = inhibition [13] 1.66% [at 8.39 µM] | activity change, negative = cytotoxicity [14] 1.24% [at 8.39 µM] | activity change, negative = cytotoxicity [18] 1.71% [at 8.39 µM] | viability change, negative = cytotoxic [15] 10.1% [at 6.97 µM]

NCc1ccc(S(N)(=O)=O)cc1
inactive: outcome [1] | outcome [2] | outcome [3] | Potency [4] | Potency [16] | Potency [17] | outcome [5] | outcome [6] | outcome [7] | outcome [10] | outcome [11] | Potency [12] | Potency [13] | outcome [14] | outcome [18] | outcome [15]

COS(=O)(=O)O
inactive: outcome [1] | outcome [2] | outcome [3] | Potency [16] | Potency [17] | outcome [5] | outcome [6] | outcome [9] | outcome [10] | outcome [11] | Potency [12] | Potency [13] | outcome [15]

C=CCCCCCCCCC(=O)OCCCC
inactive: outcome [1] | outcome [2] | outcome [3] | Potency [4] | Potency [16] | Potency [17] | outcome [5] | outcome [6] | outcome [7] | Potency [8] | outcome [9] | outcome [10] | outcome [11] | Potency [12] | Potency [13] | outcome [15]

Cc1ccc(C)c([N+](=O)[O-])c1
inactive: outcome [1] | outcome [2] | outcome [3] | Potency [4] | Potency [16] | Potency [17] | outcome [5] | outcome [6] | outcome [10] | outcome [11] | outcome [14] | outcome [18] | outcome [15]
